# Tests used:
# Assay in all cases: PBM binding z-score (relative to random genomic background probes); higher = stronger binding; sequences stand for … in GC…GCGATTGACAGCGTAGAATGAAGG
# [1] = system: FXR:RXRa (NR concentration 270 nM, RXRa partner concentration 90 nM)
# Outline: (§1)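 Probes were double-stranded and carried 34-nt variable regions with direct-repeat seeds, single-nucleotide variants, half-site ablations and random human genomic background sequences, printed on custom Agilent 4×180K protein-binding microarrays. Arrays were incubated 1 h with ligand-free nuclear receptor dimers in PBS pH 7.4, 2% milk, 0.02% Triton X-100, 1 mM DTT, 0.2 mg/mL BSA and 0.4 mg/ml salmon testes DNA. Antibodies against each partner (one per run) detected binding, and scanned fluorescence was regression-normalized. Binding z-scores use the random background probes as reference.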
# [2] = system: LXRa:RXRa (NR concentration 270 nM, RXRa partner concentration 90 nM)
# Outline: as §1
# [3] = system: LXRa homodimer (NR concentration 270 nM)
# Outline: as §1
# [4] = system: LXRb:RXRa (NR concentration 270 nM, RXRa partner concentration 90 nM)
# Outline: as §1
# [5] = system: LXRb homodimer (NR concentration 270 nM)
# Outline: as §1
# [6] = system: PPARa:RXRa (NR concentration 270 nM, RXRa partner concentration 90 nM)
# Outline: as §1
# [7] = system: PPARg:RXRa (NR concentration 180 nM, RXRa partner concentration 90 nM)
# Outline: as §1
# [8] = system: PPARg:RXRa 270nM:90nM, anti-RXR (NR concentration 270 nM, RXRa partner concentration 90 nM)
# Outline: as §1
# [9] = system: PPARg:RXRa 30nM:10nM, anti-RXR (NR concentration 30 nM, RXRa partner concentration 10 nM)
# Outline: as §1
# [10] = system: PPARg:RXRa 90nM:30nM, anti-RXR (NR concentration 90 nM, RXRa partner concentration 30 nM)
# Outline: as §1
Sequence,PBM binding z-score [1],PBM binding z-score [2],PBM binding z-score [3],PBM binding z-score [4],PBM binding z-score [5],PBM binding z-score [6],PBM binding z-score [7],PBM binding z-score [8],PBM binding z-score [9],PBM binding z-score [10]
AGTCAAAGTTCAGCTAGGTAACGTAAGATATGCT,3.9,3.86,1.68,1.91,0.177,3.34,4.61,4.73,2.11,4.07
CCTAGGAGGCCAGGGTCACTCAAGCATTTCGCTT,1.76,1.21,-0.383,1.7,-1.15,3,0.95,1.71,-0.259,0.653
TCATATCGGTAATACAGGTGAAAGTCGGCATCTA,0.812,0.733,0.448,0.822,0.305,1.58,0.895,2.79,3.92,3.03
AGTCAAAGTTCACTAGGTAAAGTAAGATTCAGCT,5.11,4.89,2.94,2.95,0.968,4.53,7.12,6.14,3.45,5.45
GCAACGAGGGCATTCGAGTTGATAGCATGGCGAT,0.802,1.56,-0.374,0.0313,-0.641,1.15,0.475,0.0611,-0.488,-0.307
CCTCGGAGGACAGAAGGTCAGAGGTGTCCGCTTT,1.1,1.45,0.406,0.796,-0.636,2.06,0.463,1.58,-0.408,0.771
CAAACTAGATCACAGAGGTCAAAGTCCGTGCGTA,4.82,5.45,6.08,5.22,2.14,5.26,4.26,4.86,2.01,4.09
GCATATAGGTAATACAAGGTGCAAGTCCGATTGT,-0.133,-0.156,-0.264,-0.333,-0.455,0.617,0.975,0.986,0.152,0.648
ATCGAAAGGTCGAAGGTGATTATACCCACCCGAA,4.31,3.69,0.425,2.92,0.626,4.48,4.21,4.47,2.33,3.99
AATACAGGGACACTAGGCCAGAGTAGGTACGAAT,-0.211,-0.375,-0.0605,-0.483,-0.0261,-0.00279,0.846,0.394,0.113,0.294
CCTGCTACGTCAATGGTCAGCTAAAGCAGCTCGC,-0.5,-0.409,-0.45,-0.531,-0.36,-0.295,-0.37,-0.498,-0.833,-0.566
CATACAGGGTCAGCTAGGACAGAGTAGGGACGGC,4.48,2.8,-0.0468,2.29,0.178,4.13,3.16,2.87,0.481,1.76
GCTTGTAGATCAAGCTTAAGAAAGACTAAGCTAA,-0.441,-0.75,-0.914,-0.777,-1.32,-0.455,-0.439,-0.251,-0.693,-0.381
CATACTAGGTCAAGAGGTCAAAGTCCGCTTCCCG,7.24,6.42,7.38,5.6,2.49,6.35,8.96,7.68,5.59,7.65
TCATATAGGAAAAAGGTGAAAGTCGGTGTGGTAA,1.37,1.47,-0.216,1.38,-0.0192,2.87,3.05,5.37,5.19,5.73
CCAGACAGGTGAAAGGTAACTTAGTCTGGTACGC,0.545,0.539,-0.368,0.935,-0.486,3.31,5.21,5.6,3.58,5.77
CTCGAAAGGTCGCGCTCAGGTGAGTATACCAAAC,5.56,4.34,0.0163,3.5,0.0326,5.16,3.37,4.57,1.32,2.97
TCATATAGGTAAATGCGAGGTGAAAGTCCGATCT,1.14,1.58,0.216,0.944,-0.00137,2.07,1.06,2.53,4.02,3.07
CGAACTAGGTCATCCGGGACAGTGAATACATTGA,4.46,2.66,0.565,2.05,0.166,5.08,8.08,6.28,3.97,5.8
CCTTACGGGCCACTGACAGGTTATAGCATTTGGA,-0.0975,-0.00158,0.136,-0.0299,-0.59,0.315,0.415,0.0355,-0.0145,-0.254
CGTCAAAGTTCAAATAAGGTAACGTAAAGCACGC,7.39,6.55,4.89,4.17,3.25,4.95,4.86,5.6,2.25,4.67
CCTACTGGGCCACGAAAGTTCATTGATTCAGTGA,0.912,3.67,4.62,1.82,-0.000733,2.69,2.47,2.77,0.297,1.86
CCTCGGAGGACAACACGAGGTCAGAGCTGCCAGA,1.62,2.84,2.76,1.58,-0.589,2.22,0.596,0.153,-0.655,-0.293
TCTTGTAGATCAGCAGGTGAAGAAAGCTGGCCAA,0.169,-0.0408,-0.605,-0.0895,-0.698,0.51,-0.409,1.19,2.2,1.8
